Most compounds without a hit are left out; they make up all but 3.4% or so of the library.
MITF inh: human MITF inhibition, primary screen; 650,000 compounds, 0.91% hits; AlphaScreen MITF homodimerization, bead proximity signal; O75030; inhibition, % at 2.6 µM; in the data active = inhibition above about 50%;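 also: 0% = vehicle wells with protein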
Target sequence (O75030 whole entry, looked up): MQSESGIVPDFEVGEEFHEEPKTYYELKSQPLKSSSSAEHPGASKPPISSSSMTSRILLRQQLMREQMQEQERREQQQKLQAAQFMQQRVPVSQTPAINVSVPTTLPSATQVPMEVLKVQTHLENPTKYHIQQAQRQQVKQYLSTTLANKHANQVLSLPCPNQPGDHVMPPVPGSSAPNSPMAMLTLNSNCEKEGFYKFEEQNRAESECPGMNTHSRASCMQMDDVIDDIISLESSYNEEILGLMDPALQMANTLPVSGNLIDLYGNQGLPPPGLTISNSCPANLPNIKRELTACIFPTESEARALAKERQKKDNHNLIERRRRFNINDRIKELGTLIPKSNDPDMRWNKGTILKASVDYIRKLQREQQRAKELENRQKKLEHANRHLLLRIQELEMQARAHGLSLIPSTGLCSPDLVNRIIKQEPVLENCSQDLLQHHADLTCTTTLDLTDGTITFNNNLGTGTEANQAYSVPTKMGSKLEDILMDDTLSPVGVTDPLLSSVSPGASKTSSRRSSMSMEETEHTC
GPR151 activ: activates the human receptor GPR151 | PathHunter beta-arrestin GPR151 cells, luminescence | activation, % at 11.2 µM | 650,000 compounds, 1% hits | AID 1508602; in the data active = activation above about 4.9%;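 also: 0% = median of compound wells and 100% = cells with positive control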
TEAD-YAP inh: TEAD-YAP interaction inhibition. 640,000 compounds, 1.4% hits. HEK-TIYL cells, TEAD-Gal4/YAP UAS-luciferase luminescence. inhibition, % at 9.12 µM; in the data active = inhibition above about 32%;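 also: 0% = median of test compound wells and 100% = reference inhibitor wells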
FBW7 activator: human FBW7 E3 ligase activation, primary screen. Q969H0. AlphaScreen FBW7–phospho-cyclin E peptide binding, activator screen. normalized activity (activation), % at 26.1 µM. 650,000 compounds, 0.13% hits. AID 1259310; in the data active = normalized activity above about 1.9%;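 also: purified mutant Fbw7 with reduced substrate affinity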
* marks the source's active call; other numbers are inactive results; nt = no result shown.

SMILES	MITF inh	GPR151 activ	TEAD-YAP inh	FBW7 activator
CCOc1ccc(CN2CCN(CCO)CC2)cc1	42	2	-3	0
CCN1CCN(Cc2cccc([N+](=O)[O-])c2)CC1	-11	0	-2	0
COC(=O)C[C@@](O)(CCC(C)(C)O)C(=O)O[C@@H]1C(OC)=C[C@]23CCCN2CCc2cc4c(cc2[C@@H]13)OCO4	7	-2	101*	1
CC[C@@]1(O)C[C@H](O[C@H]2C[C@H](N(C)C)[C@H](O)[C@H](C)O2)c2c(cc3c(c2O)C(=O)c2c(O)cccc2C3=O)[C@H]1C(=O)OC	17	0	51*	0
C[n+]1c2ccccc2nc2ccc(NC3CCCCC3N)cc21 (stereo not drawn)	20	0	77*	0
COc1ccccc1/C=C1\CCCc2c(-c3ccccc3)cc(-c3ccccc3)[n+](C)c21	14	2	95*	0
CN(C)/C=C(\C=[N+](C)C)c1n[nH]c(/C(C=[N+](C)C)=C/N(C)C)c1[N+](=O)[O-]	3	2	6	0
Cc1nn(-c2ccccc2)c2c1P(=S)(N1CCOCC1)OC(c1ccccc1)=N2 (stereo not drawn)	5	-1	6	0
O=c1c(O)c(-c2ccc(O)c(O)c2)oc2c(O)c(O)cc(O)c12	57*	4	-18	0
O=C(Cn1ncn2cccc2c1=O)N1CCC2(CC1)OCCO2	-6	0	-12	0
CC(=O)NC1C(OC2OC(CC(O)C3OC(n4ccc(=O)[nH]c4=O)C(O)C3O)C(O)C(O)C2NC(=O)/C=C\CCCCCCCCCC(C)C)OC(CO)C(O)C1O (stereo not drawn)	-3	0	64*	0
CC(=O)O[C@H]1CC[C@]2(C=O)C3CC[C@]4(C)[C@@H](C5=CC(=O)OC5)CC[C@]4(O)[C@@H]3CC[C@]2(O)C1 (stereo partly drawn)	5	0	102*	0
COc1ccc(OC)c(C2=NCC(=O)Nc3c2oc2ccccc32)c1	-4	1	52*	0
CC1CCN(Cc2ccc(NC(=O)CCc3nc(C4=CCN(C)CC4)no3)cc2)CC1	50	2	8	3.9*
CC1=C(O)C(=O)C=C2C1=CC=C1[C@@]2(C)CC[C@@]2(C)[C@@H]3C[C@](C)(C(=O)O)CC[C@]3(C)CC[C@]12C	-13	-1	43*	0
Clc1cccc(N2CCN(Cc3ccccc3)CC2)c1	2	1	13	0
CN1CCN(C(=O)Cc2ccc(NC3=NC4CS(=O)(=O)CC4S3)cc2)CC1 (stereo not drawn)	21	0	-23	2.6*
CO[C@@H]1C[C@@H](C[C@H]2CC[C@H](C)[C@H]([C@@H](C)C(=O)O)O2)O[C@]2(O[C@](C)([C@H]3CC[C@@](C)([C@@H]4O[C@@H]([C@H]5O[C@@](O)(CO)[C@H](C)C[C@@H]5C)C[C@@H]4C)O3)C[C@H]2C)[C@@H]1C	12	-3	77*	0
O=[N+]([O-])c1ccc(O)cc1CN1CCN(c2ccccc2)CC1	4	0	11	0
COc1ccc(C(=O)OC2CC3CCC(C2)N3)cc1OC (stereo not drawn)	8	0	17	0
CCOC(=O)C1C2NC(=S)N(c3ccc(C)cc3)C1(C)Oc1c(Cl)cc(Cl)cc12 (stereo not drawn)	6	0	63*	0
C[C@]12CC[C@H](O)C[C@H]1CC[C@@H]1[C@@H]2CC[C@]2(C)[C@@H](C3=CC(=O)OC3)[C@@H](O)C[C@]12O	22	-1	95*	0
CN1CCN(Cc2cccc3ccccc23)CC1	39	0	12	0
CC1(C)C(=O)C=C[C@@]2(C)C1=C(O)C(=O)[C@]1(C)C2CC[C@@]2(C)[C@H](c3ccoc3)C[C@H]3O[C@]321 (stereo partly drawn)	-11	2	65*	0
Cc1cc(NC(=O)CN2CC=C(c3ccccc3)CC2)no1	-11	-2	-4	0
SMILES	MITF inh	GPR151 activ	TEAD-YAP inh	FBW7 activator
CC(=O)[O][Hg][c]1ccccc1	-4	1	98*	0
CCCN(CCC)S(=O)(=O)c1ccc(C(=O)Nc2ccc(Br)cc2C(=O)c2ccccc2)cc1	3	-1	8	0
COc1cc(Br)c([N+](=O)[O-])cc1[N+](=O)[O-]	37	0	43*	0
C=C(C)[C@@]12OC3(c4ccccc4)O[C@@H]1C1[C@@H]4O[C@]4(CO)[C@@H](O)[C@]4(O)C(=O)C(C)=C[C@H]4[C@@]1(O3)[C@H](C)[C@H]2OC(=O)/C=C/C=C/c1ccccc1 (stereo partly drawn)	7	0	-51	0
CCN1/C(=C/C=C/c2oc3ccc(-c4ccccc4)cc3[n+]2CC)Oc2ccc(-c3ccccc3)cc21 (tested in a mixture with another compound)	-35	1	82*	0
COc1[nH]c2ccccc2c1C=C(C#N)C#N	7	1	71*	0
Cc1ccc(N2C(=O)/C(=C\C=C\c3ccco3)C(=O)NC2=S)cc1	59*	-1	-1	0
Brc1ccccc1CN1CCOCC1	36	0	-9	0
FC(F)(F)c1cccc(Nc2nc3nonc3nc2Nc2cccc(C(F)(F)F)c2)c1	3	0	-7	0
COc1ccc(CCNC2C3CC4CC(C3)CC2C4)cc1OC (stereo not drawn)	4	1	8	0
O=C(O)C1C2CC3CC(C2)CC1(n1ncc(N2CCC4(CC2)OCCO4)c(Cl)c1=O)C3 (stereo not drawn)	0	-1	0	0
CCOc1cc(CN2CCN(CCO)CC2)ccc1OC	8	-1	5	1
CCOC(=O)C1(C#N)CC2c3ccccc3C1c1ccccc12 (stereo not drawn)	15	2	7	2.0*
CN(N=O)c1ccc(O)c(O)c1	77*	1	2	0
CC1(C)Cc2c(C#N)c(N3CCNCC3)nc(Cc3ccccc3)c2CO1	18	0	-4	0
CC(=O)OC1CC[C@@]2(C)C(CCC3C2CC[C@]2(C)C(C4=CC(=O)OC4)C(OC(C)=O)CC32O)C1 (stereo partly drawn)	-24	2	100*	0
Cc1[nH]c2c(Cl)c(Cl)ccc2c1CCN	3	1	24	0
COc1ccccc1CCNCc1ccc(F)c(F)c1	8	1	7	0
COc1ccc2sc(N3CCN(C)CC3)nc2c1	7	-5	37*	0
O=C1NC(=S)N(Cc2ccco2)C(=O)/C1=C\c1cccs1	82*	2	-2	-1
COCCOC(=O)C1=C(N)Oc2c(c(=O)oc3ccccc23)C12C(=O)Nc1ccccc12 (stereo not drawn)	-3	1	-6	0
COc1ccc(C2C([N+](=O)[O-])=C(N)Oc3c2c(=O)oc2ccccc32)cc1OC (stereo not drawn)	19	1	-7	0
